High-throughput results deposited in PubChem BioAssay by several laboratories.
The list is not random: actives were taken first. Their share in the collection is about 2.6%.
PRMT1 inh – PRMT1 methyltransferase inhibitors, primary screen, biochemical, fluorescence polarization | Protein arginine N-methyltransferase 1 (Homo sapiens), Q99873 | recombinant PRMT1, activity-based probe fluorescence polarization | inhibition, % at 2.79 µM | actives 1.3% (n = 370,000) | AID 652257, 2013;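 active means inhibition above about 21% made by adding two undisclosed values, limit read from the data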
TLR9-MyD88 block – inhibitors of TLR9-MyD88 association in cells, primary screen, cell-based, CHO, BLA complementation, fluorescence. actives 0.21% (n = 340,000). Toll-like receptor 9 (Homo sapiens) + Myeloid differentiation primary response protein …. CCF4 FRET ratio. AID 504734, 2011. inhibition, % at 4.98 µM;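 active means inhibition above the mean over all tested compounds plus 3 SD, cut at about 21% in these data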
Target sequence (Q99836 whole entry, looked up): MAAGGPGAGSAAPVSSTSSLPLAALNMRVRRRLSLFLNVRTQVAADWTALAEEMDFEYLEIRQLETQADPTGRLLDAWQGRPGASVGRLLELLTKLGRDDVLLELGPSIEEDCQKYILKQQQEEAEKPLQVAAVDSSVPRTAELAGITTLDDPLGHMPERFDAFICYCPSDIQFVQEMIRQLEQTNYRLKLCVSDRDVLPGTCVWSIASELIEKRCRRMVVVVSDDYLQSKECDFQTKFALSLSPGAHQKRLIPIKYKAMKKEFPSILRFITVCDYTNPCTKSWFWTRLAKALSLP
Target sequence (Q9NR96 whole entry, looked up): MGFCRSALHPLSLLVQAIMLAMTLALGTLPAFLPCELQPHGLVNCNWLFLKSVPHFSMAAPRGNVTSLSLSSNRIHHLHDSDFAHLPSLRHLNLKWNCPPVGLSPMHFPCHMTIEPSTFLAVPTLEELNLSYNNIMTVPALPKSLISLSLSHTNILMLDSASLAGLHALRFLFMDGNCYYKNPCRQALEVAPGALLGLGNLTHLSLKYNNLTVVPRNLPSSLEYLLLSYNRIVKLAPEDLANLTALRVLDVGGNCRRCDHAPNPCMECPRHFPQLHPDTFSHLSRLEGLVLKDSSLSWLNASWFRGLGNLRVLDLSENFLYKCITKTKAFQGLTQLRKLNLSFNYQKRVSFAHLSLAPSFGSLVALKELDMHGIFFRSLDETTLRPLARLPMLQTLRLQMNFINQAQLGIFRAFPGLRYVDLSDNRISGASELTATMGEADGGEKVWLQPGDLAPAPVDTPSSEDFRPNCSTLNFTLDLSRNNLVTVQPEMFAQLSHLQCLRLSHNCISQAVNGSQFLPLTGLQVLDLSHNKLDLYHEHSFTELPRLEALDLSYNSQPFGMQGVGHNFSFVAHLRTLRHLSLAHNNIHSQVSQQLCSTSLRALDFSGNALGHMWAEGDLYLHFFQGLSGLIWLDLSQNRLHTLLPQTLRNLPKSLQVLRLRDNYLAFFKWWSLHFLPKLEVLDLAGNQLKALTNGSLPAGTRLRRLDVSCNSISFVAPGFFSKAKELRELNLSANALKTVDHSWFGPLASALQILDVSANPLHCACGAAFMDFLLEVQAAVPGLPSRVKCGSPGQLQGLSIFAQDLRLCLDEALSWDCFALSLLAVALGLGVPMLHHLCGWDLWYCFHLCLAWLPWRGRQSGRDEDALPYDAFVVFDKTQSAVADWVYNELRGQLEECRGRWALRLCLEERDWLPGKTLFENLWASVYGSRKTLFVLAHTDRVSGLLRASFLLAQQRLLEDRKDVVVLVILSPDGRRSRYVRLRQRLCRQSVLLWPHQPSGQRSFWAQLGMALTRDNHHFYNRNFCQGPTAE
ABHD5 PLIN5 PPI – ABHD5-PLIN5 interaction inhibitors, primary screen, cell lysate, split luciferase complementation, luminescence; Split G. princeps luciferase complementation, 4 h; inhibition, % at 4 µM; actives 0.78% (n = 360,000);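 active means inhibition above the mean inhibition across every tested compound plus 3 SD, cut at about 22% in these data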
TLR4 MyD88 comp – inhibitors of TLR4-MyD88 association in cells, primary screen, cell-based, HeLa CL3-4, BLA complementation, FRET ratio | Toll-like receptor 4 (Homo sapiens) + Myeloid differentiation primary response protein … | HeLa CL3-4 TLR4/MyD88 BLA complementation | inhibition, % at 8.4 µM | actives 0.18% (n = 200,000) | AID 861, 2007; in the data active means inhibition above about 25%
NOD2 RIPK2 PPI – NOD2-RIPK2 binding disruptors in cells, primary screen, fluorescence, CHO cells, BLA complementation. Receptor-interacting serine/threonine-protein kinase 2 (Homo sapiens), O43353. CCF4 ratio. inhibition, % at 4.98 µM. actives 0.38% (n = 360,000). AID 624267, 2012; in the data active means inhibition above about 21%
Granule exo inh – LAMP-1 surface exposure blockers, TALL-104 cells – cell-based, flow cytometry, MLPCN library, primary screen. TALL-104 LAMP-1 surface exposure; cells stimulated with thapsigargin and PMA. inhibition, % at 10 µM. actives 0.66% (n = 360,000). AID 651702, 2012;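 active means inhibition above about 55%, limit read from the data; inconclusive means no clear call, values can overlap the other calls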
PRMT1 inh conf – PRMT1 methyltransferase inhibitors, confirmation, biochemical, fluorescence polarization, triplicate; shares compounds with PRMT1 inh; recombinant His-PRMT1, activity-based probe fluorescence polarization; inhibition, % at 2.79 µM; actives 42% (n = 3,300);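 active means mean inhibition across replicates above the hit cutoff derived for the earlier primary screen, cut at about 22% in these data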
Numbers stand for hits; 0 = inactive; ? = inconclusive; - = no result given.

SMILES | PRMT1 inh | TLR9-MyD88 block | ABHD5 PLIN5 PPI | TLR4 MyD88 comp | NOD2 RIPK2 PPI | Granule exo inh | PRMT1 inh conf
Nc1nnc(SCC(=O)Nc2cccc3ccccc23)s1 | 0 | 0 | 0 | - | 0 | 0 | -
CC(=O)Nc1cncc(-c2ccccc2N(C)C)n1 | 0 | - | 0 | - | 0 | 0 | -
COC(=O)CNC(=O)C1Nc2ccc(OC(F)(F)F)cc2C2C=CCC12 (stereo not given) | 37 | 0 | 0 | - | 0 | 0 | 0
COc1ccc(CCNC(=O)CC2SC(=NCCc3ccccc3)NC2=O)cc1 (stereo not given) | 26 | 0 | 0 | 0 | 0 | 0 | 0
O=C(Nc1nc(-c2ccco2)c(-c2ccco2)s1)c1c(F)cccc1Cl | 53.8 | 0 | 33.4 | - | 0 | 0 | 0
Cc1ccc(NC(=O)CN2C(=O)S/C(=C/c3ccc(-c4cc(C(=O)O)ccc4C)o3)C2=O)cc1C | 28 | 0 | 0 | 0 | 0 | 0 | 0
CCOC(=O)C(CNc1ccc(OCc2ccccc2)cc1)NC(=O)c1ccccc1 (stereo not given) | 0 | - | - | - | - | - | -
O=C(Nc1ccc(F)cc1F)C1CCCN1S(=O)(=O)c1cccnc1 (stereo not given) | 0 | - | - | - | - | - | -
COc1ccc(C2=NS(=O)(=O)N(C)C(C(=O)Nc3ccc(F)cc3F)=C2)cc1 | 85.0 | 0 | 0 | - | 0 | 0 | 0
CSc1nnc2c(n1)C[C@H](c1ccccc1)[C@@H](C)[C@@H](C(=O)N1CCCC1)C2 | 0 | - | - | - | - | - | -
CC(C)CN1CN2CCc3ccccc3C2CS1(=O)=O (stereo not given) | 0 | - | - | - | - | - | -
CCC1=Nc2cc(C(=O)NCCN3CCOCC3)ccc2Sc2ccccc21 | 0 | 0 | 0 | - | 0 | 0 | -
Cc1nnc(SCC2=C(C(=O)O)N3C(=O)C(NC(=O)Cn4nc(C(F)F)cc4C)C3SC2)s1 (stereo not given) | 25 | 0 | 0 | 0 | 0 | 0 | 29
O=C(CCc1ccccc1)NN1C(=O)C2C3C=CC(O3)C2C1=O (stereo not given) | 57 | 0 | 0 | 0 | 0 | 0 | 0
Cc1cc(C)n(CCc2nc(-c3ccco3)cs2)n1 | 40 | 0 | 0 | 0 | 0 | 0 | 57
COc1ccc(N2C(=O)CC(NC3CC3)C2=O)cc1 (stereo not given) | 32 | 0 | 0 | 0 | 0 | 0 | 0
CCCC(=O)Nc1nc2ccc(OC)cc2s1 | 0 | 0 | 0 | 0 | 0 | 0 | -
CCCCc1c(-c2ccccc2OC)ncn1Cc1cccc(OC)c1 | 0 | - | - | - | - | - | -
Cc1cccc(NC(=O)Nc2nc3ncccn3c2-c2ccc(F)cc2)c1 | 0 | - | - | - | - | - | -
CCN(CC)C(=O)CSc1nnc2nnc3cc(OC)ccc3n12 | 29.3 | - | 0 | - | 0 | 0 | 26.5
CCN1CCCCC(NC(=O)c2ccccc2OC)C1=O (stereo not given) | 0 | - | - | - | - | - | -
O=C(C1CCN(c2ncnc3c2sc2cccc(F)c23)CC1)N1CCCCC1 | 0 | - | - | - | - | - | -
CCC(/C=C1\Oc2ccc(OC)cc2N1C)=C\c1sc2ccccc2[n+]1CCCS(=O)(=O)[O-] | 49 | 0 | 0 | - | 0 | 0 | 0
O=c1[nH]c2ccc(Cl)cc2c(-c2ccccc2)c1SC(=S)N1CCOCC1 | 27 | 0 | 0 | 0 | 0 | 0 | 0
Cc1cc2cc(C=C(C#N)C#N)c(Cl)nc2cc1C | 85.8 | 0 | 0 | 0 | 0 | 0 | 0
SMILES | PRMT1 inh | TLR9-MyD88 block | ABHD5 PLIN5 PPI | TLR4 MyD88 comp | NOD2 RIPK2 PPI | Granule exo inh | PRMT1 inh conf
CCN=C1SC(CC(=O)NCCc2ccc(OC)cc2)C(=O)N1CC (stereo not given) | 31 | 0 | 0 | 0 | 0 | 0 | 0
C/C=C\C=C/C(=O)Nc1cccc(C2=NOC3(C2)C[C@H](C(N)=O)N(C(=O)CC)C3)c1 (stereo not given in full) | 0 | 0 | 0 | - | 0 | 0 | -
COC(=O)c1cc2c(c3c4cc(OC)ccc4n(S(=O)(=O)c4ccc(OC)cc4)c13)C(=O)N(Cc1ccc(N(C)C)cc1)C2 | 0 | - | - | - | - | - | -
COc1ccc(S(=O)(=O)Cc2ccc(C(=O)NCc3ccccc3)o2)cc1 | 0 | 0 | 0 | - | 0 | 0 | -
O=C(NCC1CCN(C(=O)C(=O)c2cc3ccccc3o2)CC1)c1ccc2c(c1)OCCCO2 | 0 | - | - | - | - | - | -
Cc1cc(Cl)ccc1OCC(O)CNCCc1ccc(S(N)(=O)=O)cc1 (stereo not given) | 0 | 0 | 0 | - | 0 | 0 | -
COC(=O)CC1C(=O)NCCN1C(=O)CSc1nc2ccccc2s1 (stereo not given) | 36.4 | 0 | 0 | 0 | 0 | 0 | 36.9
COC(=O)c1ccc(S(=O)(=O)N2CCC(NC(=O)CCC3CCCC3)CC2)cc1 | 0 | - | - | - | - | - | -
Cc1cc(C)nc(SSc2nc(C)cc(C)n2)n1 | 89.1 | 0 | 0 | - | 0 | 0 | 82.4
CCOc1ccccc1NC(=O)c1c(NC(=O)CCC(=O)O)sc2c1CCCCC2 | 25.4 | 0 | 0 | 0 | 0 | 0 | 0
COC(=O)C1=C(C)N(Cc2ccc(C(F)(F)F)cc2)C(=NCc2ccccc2C(F)(F)F)NC1c1ccc(F)cc1 (stereo not given) | 0 | - | - | - | - | - | -
O=C(NNC(=O)C(c1ccccc1)c1ccccc1)c1ccccc1O | 0 | 0 | 0 | - | 0 | 0 | -
CCOc1ccc(NC(=O)Cn2ncc3ccccc32)cc1 | 0 | 0 | 0 | - | 0 | 0 | -
O=c1c2ccccc2sn1-c1cccc(Cl)c1 | 82 | 0 | 0 | - | 0 | 0 | 84
Cc1cc(Nc2cc(F)c(F)c(F)c2)cc(=O)n1-c1cc(F)c(F)c(F)c1 | 0 | - | - | - | - | - | -
CCOC(=O)c1ccc(NC(=O)c2c(NC(=O)CCC(=O)O)sc3c2CCCCC3)cc1 | 43.8 | - | 0 | 0 | 0 | 0 | 0
CCOC(=O)CC(=O)CSc1ncnc2c1nnn2-c1ccccc1 | 64 | 0 | 0 | - | 0 | 0 | 92
CCC(=O)/C=C1\Sc2ccc(OC)cc2N1CC | 52.4 | 0 | 0 | 0 | 0 | 0 | 0
C/C(=N\Nc1ncc(Br)cn1)c1cccc([N+](=O)[O-])c1 | 0 | 0 | 0 | - | 0 | 0 | -
NC(=O)c1sc2nc(-c3cccnc3)ccc2c1N | 0 | - | 0 | - | 0 | 0 | -
O=C1c2ccccc2C(=O)N1C/C=C/c1ccccc1 | 0 | 0 | 0 | 0 | 0 | 0 | -
CC(/C=N/n1c(-c2ccc(Cl)cc2)n[nH]c1=S)=C\c1ccco1 | 27 | 0 | 0 | 0 | 0 | 0 | 0
